Where a name gives a salt, the structure may show the parent alone.
tested on: LOC_OS02G14120-cb001; test: thermal shift delta Tm vs DMSO control; higher = stronger stabilization (binding); conditions: 12.5 µM; protein concentration 2 µM
In short: (§1)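 Compounds dissolved in DMSO were added to purified rice kinase domain constructs, which had been expressed in E. coli, for differential scanning fluorimetry. Each well held 19.5 μl of 2 μM kinase in 100 mM potassium phosphate pH 7.5, 150 mM NaCl, 10% glycerol and 5 × SYPRO Orange. Fluorescence was followed from 25°C to 95°C at a rate of 0.05°C/s. Shifts in Boltzmann-fitted melting temperature are triplicate means relative to DMSO-only protein.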

SMILES	thermal shift delta Tm [°C]
Cc1cnc(Nc2ccc(OCCN3CCCC3)cc2)nc1Nc1cccc(S(=O)(=O)NC(C)(C)C)c1	7.4
CN1CCN(CCOc2cc(OC3CCOCC3)c3c(Nc4c(Cl)ccc5c4OCO5)ncnc3c2)CC1 [Saracatinib (AZD0530)]	8.8
Cn1cc(-c2ccc(F)c(C(F)(F)F)c2)nc1C1CCN(c2ncnc3[nH]ncc23)CC1	0.5
O=C(O)c1ccc2c(c1)nc(Nc1cccc(Cl)c1)c1ccncc12 [Silmitasertib (CX-4945)]	2.72
Cn1c(=O)c(F)c(Nc2ccc(I)cc2F)c2c(=O)n(C[C@@H](O)CO)cnc21	0.98
O=C(NC[C@H](O)CO)c1ccncc1Nc1ccc(I)cc1F	-0.42
COc1c(C)c(C(=O)c2ccc(N)c(C(=O)O)c2)n2ccccc12	-0.55
COc1cc(N2CCC(N)CC2)ccc1Nc1ncc(Cl)c(-c2c[nH]c3ccccc23)n1	9.17
C=CC(=O)Nc1ccc2ncnc(Nc3ccc(OCc4cccc(F)c4)c(Cl)c3)c2c1	2.45
CCS(=O)(=O)N1CCN(c2ccc(Nc3ncc(C(N)=O)c(NC4CC4)n3)cc2)CC1	5.36
O=C1c2ccc(Nc3ccc(F)cc3F)cc2CCc2ccc(OC[C@H](O)CO)cc21 [Skepinone-L]	0.72
CCN1C(=O)CNc2ncc(-c3ccc(-c4nc[nH]n4)nc3C)nc21	-0.7
Cc1ccc(CNc2ncnc3ccc(-c4ccc(CO)o4)cc23)o1	3.01
CCc1cncnc1N1CCN(Cc2nc3ccc(C(F)(F)F)cc3[nH]2)CC1	-0.72
Cc1cc(CN2CCN(c3c(Br)cnc4nc(-c5ccc(N6CCN(C)CC6)cc5)[nH]c34)CC2)no1	4.66
Cc1nc(-c2cn3c(n2)-c2ccc(-c4cnn(C(C)(C)C(N)=O)c4)cc2OCC3)n(C(C)C)n1 [Taselisib (GDC 0032)]	0.27
Cc1ccc(NC(=O)c2ccc(CN3CCN(C)CC3)cc2)cc1Nc1nccc(-c2cccnc2)n1 [Imatinib Mesylate (STI571)]	0.52
O=c1cc(N2CCOCC2)oc2c(-c3ccccc3)cccc12	0.08
Nc1ncccc1-c1nc2ccc(-c3ccccc3)nc2n1-c1ccc(C2(N)CCC2)cc1 [Miransertib (ARQ 092) HCl]	1.05

SMILES	thermal shift delta Tm [°C]
CNS(=O)(=O)C[C@H]1CC[C@H](N(C)c2[nH]cnc3nccc2-3)CC1 [Oclacitinib]	4.19
N#Cc1ccc2[nH]c(O)c(-c3ccc(CN4CCOCC4)cn3)c2c1	-0.04
C[C@]1(O)C[C@@H](c2nc(-c3ccc4ccc(-c5ccccc5)nc4c3)c3c(N)nccn32)C1 [Linsitinib (OSI-906)]	0.29
CN1CCC(COc2cnc(-c3cccc(Cn4nc(-c5cccc(C#N)c5)ccc4=O)c3)nc2)CC1	0.1
CC(C)(C)c1nc(-c2ccc(NC(=O)Nc3cccc(C(F)(F)F)c3)c3ccccc23)c2c(N)nccn12 [kira6]	2.07
Oc1c(F)cc(-c2cnccc2-c2ccc(N3CCOCC3)cc2)cc1F	0.35
CC(C)[C@H](CO)Nc1nc(Nc2cccc(Cl)c2)c2ncn(C(C)C)c2n1 [Purvalanol A]	1.7
CNC(=O)c1cc(Oc2ccc(NC(=O)Nc3ccc(Cl)c(C(F)(F)F)c3)cc2)ccn1 [Sorafenib]	2.47
O=c1cc(-c2cccc3c2Sc2ccccc2S3)oc(N2CCOCC2)c1	0.45
N#Cc1c(Oc2ccc(F)c(NC(=O)Cc3cccc(C(F)(F)F)c3)c2)ccc2nc(NC(=O)C3CC3)sc12	0.68
CC[C@@](C)(Nc1ccnc(-c2c[nH]c3ncccc23)n1)C(=O)NCC(F)(F)F [Decernotinib (VX-509)]	5.49
CCNC(=O)Nc1ccc(-c2nc3c(c(N4CCOC[C@@H]4C)n2)CCN(C2COC2)C3)cc1	-0.29
COc1cc(OC)cc(N(CCNC(C)C)c2ccc3ncc(-c4cnn(C)c4)nc3c2)c1	2.34
C[C@@]1(C(=O)Nc2ccc(F)nc2)CCCN1c1nc(Nc2cc(C3CC3)n[nH]2)c2cccn2n1	8.77
O=C1CCc2c(Oc3ccc4c(c3)[C@@H]3[C@H](O4)[C@H]3c3nc4cc(C(F)(F)F)ccc4[nH]3)ccnc2N1 [Lifirafenib (BGB-283)]	2.67
O=C1Nc2ccc(CN3C(=O)CSC3=O)cc2/C1=C/c1cc(CN2CCOCC2)c[nH]1	9.24
CN(c1ccccc1CNc1nc(Nc2ccc3c(c2)CC(=O)N3)ncc1C(F)(F)F)S(C)(=O)=O	8.26
Cc1nc(N)sc1-c1ccnc(Nc2ccc(N3CCOCC3)cc2)n1	8.9

tested on: LOC_OS02G17970-cb001; test: as above; conditions: 12.5 µM; protein concentration 2 µM
In short: as §1

SMILES	thermal shift delta Tm [°C]
Cc1cnc(Nc2ccc(OCCN3CCCC3)cc2)nc1Nc1cccc(S(=O)(=O)NC(C)(C)C)c1	0.44
CN1CCN(CCOc2cc(OC3CCOCC3)c3c(Nc4c(Cl)ccc5c4OCO5)ncnc3c2)CC1 [Saracatinib (AZD0530)]	0
Cn1cc(-c2ccc(F)c(C(F)(F)F)c2)nc1C1CCN(c2ncnc3[nH]ncc23)CC1	0.85
O=C(O)c1ccc2c(c1)nc(Nc1cccc(Cl)c1)c1ccncc12 [Silmitasertib (CX-4945)]	1.95
Cn1c(=O)c(F)c(Nc2ccc(I)cc2F)c2c(=O)n(C[C@@H](O)CO)cnc21	1.05
O=C(NC[C@H](O)CO)c1ccncc1Nc1ccc(I)cc1F	0.32
COc1c(C)c(C(=O)c2ccc(N)c(C(=O)O)c2)n2ccccc12	1.28
COc1cc(N2CCC(N)CC2)ccc1Nc1ncc(Cl)c(-c2c[nH]c3ccccc23)n1	1.36
C=CC(=O)Nc1ccc2ncnc(Nc3ccc(OCc4cccc(F)c4)c(Cl)c3)c2c1	2.87
CCS(=O)(=O)N1CCN(c2ccc(Nc3ncc(C(N)=O)c(NC4CC4)n3)cc2)CC1	1.18
O=C1c2ccc(Nc3ccc(F)cc3F)cc2CCc2ccc(OC[C@H](O)CO)cc21 [Skepinone-L]	0.17
CCN1C(=O)CNc2ncc(-c3ccc(-c4nc[nH]n4)nc3C)nc21	0.77
Cc1ccc(CNc2ncnc3ccc(-c4ccc(CO)o4)cc23)o1	1.11
CCc1cncnc1N1CCN(Cc2nc3ccc(C(F)(F)F)cc3[nH]2)CC1	0.34
Cc1cc(CN2CCN(c3c(Br)cnc4nc(-c5ccc(N6CCN(C)CC6)cc5)[nH]c34)CC2)no1	0.14
Cc1nc(-c2cn3c(n2)-c2ccc(-c4cnn(C(C)(C)C(N)=O)c4)cc2OCC3)n(C(C)C)n1 [Taselisib (GDC 0032)]	0.09
Cc1ccc(NC(=O)c2ccc(CN3CCN(C)CC3)cc2)cc1Nc1nccc(-c2cccnc2)n1 [Imatinib Mesylate (STI571)]	0.04
O=c1cc(N2CCOCC2)oc2c(-c3ccccc3)cccc12	0.84
Nc1ncccc1-c1nc2ccc(-c3ccccc3)nc2n1-c1ccc(C2(N)CCC2)cc1 [Miransertib (ARQ 092) HCl]	-0.46

SMILES	thermal shift delta Tm [°C]
CNS(=O)(=O)C[C@H]1CC[C@H](N(C)c2[nH]cnc3nccc2-3)CC1 [Oclacitinib]	1.21
N#Cc1ccc2[nH]c(O)c(-c3ccc(CN4CCOCC4)cn3)c2c1	0.51
C[C@]1(O)C[C@@H](c2nc(-c3ccc4ccc(-c5ccccc5)nc4c3)c3c(N)nccn32)C1 [Linsitinib (OSI-906)]	0.89
CN1CCC(COc2cnc(-c3cccc(Cn4nc(-c5cccc(C#N)c5)ccc4=O)c3)nc2)CC1	0.24
CC(C)(C)c1nc(-c2ccc(NC(=O)Nc3cccc(C(F)(F)F)c3)c3ccccc23)c2c(N)nccn12 [kira6]	1.1
Oc1c(F)cc(-c2cnccc2-c2ccc(N3CCOCC3)cc2)cc1F	0.29
CC(C)[C@H](CO)Nc1nc(Nc2cccc(Cl)c2)c2ncn(C(C)C)c2n1 [Purvalanol A]	0.39
CNC(=O)c1cc(Oc2ccc(NC(=O)Nc3ccc(Cl)c(C(F)(F)F)c3)cc2)ccn1 [Sorafenib]	2.3
O=c1cc(-c2cccc3c2Sc2ccccc2S3)oc(N2CCOCC2)c1	0.59
N#Cc1c(Oc2ccc(F)c(NC(=O)Cc3cccc(C(F)(F)F)c3)c2)ccc2nc(NC(=O)C3CC3)sc12	0.88
CC[C@@](C)(Nc1ccnc(-c2c[nH]c3ncccc23)n1)C(=O)NCC(F)(F)F [Decernotinib (VX-509)]	0.86
CCNC(=O)Nc1ccc(-c2nc3c(c(N4CCOC[C@@H]4C)n2)CCN(C2COC2)C3)cc1	-0.11
COc1cc(OC)cc(N(CCNC(C)C)c2ccc3ncc(-c4cnn(C)c4)nc3c2)c1	-0.45
C[C@@]1(C(=O)Nc2ccc(F)nc2)CCCN1c1nc(Nc2cc(C3CC3)n[nH]2)c2cccn2n1	0.26
O=C1CCc2c(Oc3ccc4c(c3)[C@@H]3[C@H](O4)[C@H]3c3nc4cc(C(F)(F)F)ccc4[nH]3)ccnc2N1 [Lifirafenib (BGB-283)]	2.49
O=C1Nc2ccc(CN3C(=O)CSC3=O)cc2/C1=C/c1cc(CN2CCOCC2)c[nH]1	-0.08
CN(c1ccccc1CNc1nc(Nc2ccc3c(c2)CC(=O)N3)ncc1C(F)(F)F)S(C)(=O)=O	0.68
Cc1nc(N)sc1-c1ccnc(Nc2ccc(N3CCOCC3)cc2)n1	-0.16

From the supplement of paper PMC9694430
